Inconclusive results are not listed. Where a call stands in place of a potency, no number is given. Active and inactive are the calls of the source. Calls follow the shape of the dose curve; as a rule, active = well fitted inhibition curve with a large enough effect; inconclusive = small, poorly fitted or top-dose-only effect; inactive = no such curve, though single readings can be large or run the other way.
assay: Primary qHTS for small molecule stabilizers of the endoplasmic reticulum resident proteome: Secreted ER Calcium Modulated Protein (SERCaMP) assay (AID 1508630); details: SH-SY5Y GLuc-SERCaMP (Gaussia luciferase released on ER calcium loss) secretion, thapsigargin, luminescence; series mostly up to 38.4 µM
Excerpt: Assay Provider: Brandon K. Harvey Ph.D.
National Institute on Drug Abuse, National Institutes of Health, Baltimore, MD
Endoplasmic reticulum (ER) dysregulation is associated with human pathologies including neurodegenerative, cardiovascular, muscular, and diabetic conditions. Maintenance of ER calcium is critical for functions of the ER and its depletion can lead to loss of ER resident proteins, in a process termed exodosis. Therapeutic compounds capable of attenuating the redistribution of ER proteins under pathological conditions may slow or stop disease progression. To identify such compounds, we performed a quantitative high-throughput screen (qHTS) using the SERCaMP assay, which monitors secretion of ER resident proteins triggered by calcium depletion.
SERCaMP was initially developed as a reporter of ER calcium homeostasis using a Gaussia luciferase with a modified signal peptide and carboxy-terminus (GLuc-SERCaMP), modifications that confer secretion of the reporter in response to ER calcium depletion (Henderson et al., 2014). The assay was used to screen 9,501 compounds, including a collection of drugs approved by the FDA (US), EMA (EU), NHI (Japan), and HC (Canada) regulatory agencies (Huang et al., 2011). Since the SERCaMP reporter reflects the exodosis phenomenon (Trychta et al., 2018a), compounds identified in the screen have the potential to prevent exodosis by different mechanisms such as stabilizing ER calcium or augmenting ERS retrieval.
1. Henderson, M.J., Wires, E.S., Trychta, K.A., Richie, C.T., and Harvey, B.K. (2014). SERCaMP: a carboxy-terminal protein modification that enables monitoring of ER calcium homeostasis. Mol Biol Cell 25, 2828-2839.
2. Huang, R., Southall, N., Wang, Y., Yasgar, A., Shinn, P., Jadhav, A., Nguyen, D.T., and Austin, C.P. (2011). The NCGC pharmaceutical collection: a comprehensive resource of clinically approved drugs enabling repurposing and chemical genomics. Sci Transl Med 3, 80ps16.
3. Trychta, K.A., Back, S., Henderson, M.J., and Harvey, B.K. (2018a). KDEL Receptors Are Differentially Regulated to Maintain the ER Proteome under Calcium Deficiency. Cell Rep 25, 1829-1840 e1826.
SEQUENCE No. (1, 2, 3, etc.); […] (e.g., Cells, Incubation, Reagent, etc.); VALUE and DESCRIPTION.
1; Reagent; 5 uL; 1000 SH-SY5Y cells per wells
3; Compound; 23 nL; Control inhibitor / compound library
5; Reagent; 100 nM; Thapsigargin
7; Reagent; 1 uL; 0.5x coelenterazine
8; Detection; Luminescence; ViewLux imaging system
NOTES (numbers refer to sequence above)
1; SH-SY5Y human neuroblastoma cells stably expressing GLuc-SERCaMP (SH-SY5Y-GLuc-ASARTDL) cells were seeded in 1,536 well white tissue culture treated plates (Corning, Cat# 7464) in DMEM-high glucose-sodium pyruvate (ThermoFisher Scientific, Cat #10569) supplemented with 10% bovine growth serum (Hyclone), 10 U/ml penicillin (Gibco), 10 ug/ml streptomycin (Gibco), and 20 mM HEPES.
2; Assay plates were incubated for 5 hour at 37C in a humidified incubator containing 5% CO2.
3; qHTS libraries (23 nl, final concentrations of 1.53 uM, 7.67 uM, 38.3 uM) or controls (neutral control: DMSO, positive control: dantrolene) were added using a Kalypsis pin-tool Robotic System equipped with 1536 pinheads.
4; Cells were then incubated for 16 hours at 37C, 5% CO2.
5; Thapsigargin was added at 100 nM to deplete ER calcium stores.
6; Cells were incubated for 4 hour (37 °C, 5% CO2)
7; Gaussia luciferase in the medium was measured by adding 1 ul of 0.5x coelenterazine (final concentration 0.07x) prepared in Gaussia Luciferase Glow Assay Buffer (Pierce), without addition of the Cell Lysis Buffer Reagent.
8; Luminescence was measured using a ViewLux […] CCD imaging system (Perkin Elmer) equipped with clear filters. […] The same controls were also used for the calculation of the Z' factor, a measure of assay quality control, as previously described (Zhang et al., 1999). […]

| SMILES | Potency |
| --- | --- |
| CCn1c(-c2nonc2N)nc2cnc(Oc3cccc(NC(=O)c4ccc(OCCN5CCOCC5)cc4)c3)cc21 | inactive |
| COc1cc(F)c(F)c(Nc2ccc(I)cc2F)c1NS(=O)(=O)C1(C[C@H](O)CO)CC1 | inactive |
| O=C(O)[C@@H](c1ccc(OCc2ccc3ccccc3n2)cc1)C1CCCC1 | inactive |
| O=C(C=Cc1ccc(/C=C/C(=O)Nc2ccc(C3=NCCN3)cc2)cc1)Nc1ccc(C2=NCCN2)cc1 | inactive |
| O=C(C1CC1)N1CC[C@@H](Cn2c(-c3ccc(-c4ccc5occc5c4)cc3)nc3cnccc32)C1 | inactive |
| Clc1cccc(Cl)c1NC1=NCCN1 | inactive |
| Cc1cc2c(C(C)C)c(O)c(O)c(C=O)c2c(O)c1-c1c(C)cc2c(C(C)C)c(O)c(O)c(C=O)c2c1O | inactive |
| CC1(C)SCCN(S(=O)(=O)c2ccc(OCC#CCO)cc2)[C@@H]1C(=O)NO | inactive |
| CCN(CC)CCCC(C)Nc1nc(C)cc(Nc2ccc3nc(C)cc(N)c3c2)n1 (stereo not given) | inactive |
| CCCC(CCC)C(=O)O | inactive |
| Cc1c(CCOc2ccc(C(=O)O)cc2)c2cc(Cl)ccc2n1C(c1ccccc1)c1ccccc1 | inactive |
| CCCc1nc2c(C)cc(-c3nc4ccccc4n3C)cc2n1Cc1ccc(-c2ccccc2C(=O)O)cc1 | inactive |
| COc1cc2c(cc1OC)CN(CCc1ccc(NC(=O)c3cccc4c(=O)c5cccc(OC)c5[nH]c34)cc1)CC2 | inactive |
| N=c1nc(N2CCCCC2)cc(N)n1O | inactive |
| Nc1nccc(-c2ccc3noc(-c4ccc(Cl)cc4)c3c2)n1 | inactive |
| CNC(=O)c1ccccc1Sc1ccc2c(/C=C/c3ccccn3)n[nH]c2c1 | inactive |
| CC(c1cc2ccccc2s1)N(O)C(N)=O (stereo not given) | inactive |
| CCc1cncnc1N1CCN(Cc2nc3ccc(C(F)(F)F)cc3[nH]2)CC1 | inactive |
| O=S(=O)(N=Cc1c(O)ccc2ccccc12)c1cccs1 | inactive |
| CCOC(=O)N1CCC(=C2c3ccc(Cl)cc3CCc3cccnc32)CC1 | inactive |

| SMILES | Potency |
| --- | --- |
| O=C1CCC(N2C(=O)c3ccccc3C2=O)C(=O)N1 (stereo not given) | inactive |
| Cc1cccc(-c2nn(C(=S)Nc3ccccc3)cc2-c2ccnc3ccccc23)n1 | inactive |
| O=C1[C@H](Cc2ccc(O)cc2)N2C(=O)CCN(C(=O)NCc3ccccc3)[C@H]2CN1Cc1cccc2ccccc12 | inactive |
| OCCC#Cc1nc(-c2ccc(F)cc2)c(-c2ccncc2)n1CCCc1ccccc1 | inactive |
| Cn1cnc([N+](=O)[O-])c1Sc1ncnc2nc[nH]c12 | inactive |
| Cc1cnc(NC(=O)C2=C(O)c3ccccc3S(=O)(=O)N2C)s1 | inactive |
| CCCCNc1cc(C(=O)O)cc(S(N)(=O)=O)c1Oc1ccccc1 | inactive |
| CC(C)(C)OC(=O)CN(Cc1ccc(Cl)cc1)Cc1ccc([N+](=O)[O-])s1 | inactive |
| Nc1cccc(S(=O)(=O)N2CCCN(S(=O)(=O)c3ccc4c(c3)OCCO4)CC2)c1 | inactive |
| Nc1ccc(S(=O)(=O)Nc2ccnn2-c2ccccc2)cc1 | inactive |
| COc1ccc(CCN2CCN(CCCc3ccccc3)CC2)cc1OC | inactive |
| CCOc1ccn(-c2ccc(F)cc2)c(=O)c1C(=O)Nc1ccc(Oc2ccnc(N)c2Cl)c(F)c1 | inactive |
| Cc1c(C)c2c(c(C)c1O)CCC(C)(COc1ccc(CC3SC(=O)NC3=O)cc1)O2 (stereo not given) | inactive |
| O=C1CCCC2=C1C(c1[nH]ncc1Cl)N=C(Nc1nc3ccccc3o1)N2 (stereo not given) | inactive |
| CS(=O)(=O)c1ccc(C(=O)Nc2ccc(Cl)c(-c3ccccn3)c2)c(Cl)c1 | inactive |
| c1ccc([C@H]2CN3CCSC3=N2)cc1 | inactive |
| CCC(=O)N[C@H]1CC[C@H](C(=O)N(C)c2ccc(-c3nc4ccccc4o3)cc2)C1 | inactive |
| CC(C)C[C@H](NC(=O)[C@@H](O)[C@H](N)Cc1ccccc1)C(=O)O | inactive |
| Oc1cccc(-c2nc(N3CCOCC3)c3oc4ncccc4c3n2)c1 | inactive |
| CCn1c(-c2nonc2N)nc2c(C#CC(C)(C)O)ncc(OC[C@H]3CCCNC3)c21 | inactive |
